About 2,100 (0.53%) of roughly 400,000 compounds were called active. Inconclusive results (about 14%) are left out. How the calls were made is not given here. Only a selection was taken, and actives are over-represented in it overall.
What follows are compounds tested against Ataxin-2 (Homo sapiens) (UniProt Q99700) (assay: qHTS for Inhibitors of ATXN expression.).
Format: functional

Ataxin-2 (Homo sapiens), sequence (Q99700 whole entry): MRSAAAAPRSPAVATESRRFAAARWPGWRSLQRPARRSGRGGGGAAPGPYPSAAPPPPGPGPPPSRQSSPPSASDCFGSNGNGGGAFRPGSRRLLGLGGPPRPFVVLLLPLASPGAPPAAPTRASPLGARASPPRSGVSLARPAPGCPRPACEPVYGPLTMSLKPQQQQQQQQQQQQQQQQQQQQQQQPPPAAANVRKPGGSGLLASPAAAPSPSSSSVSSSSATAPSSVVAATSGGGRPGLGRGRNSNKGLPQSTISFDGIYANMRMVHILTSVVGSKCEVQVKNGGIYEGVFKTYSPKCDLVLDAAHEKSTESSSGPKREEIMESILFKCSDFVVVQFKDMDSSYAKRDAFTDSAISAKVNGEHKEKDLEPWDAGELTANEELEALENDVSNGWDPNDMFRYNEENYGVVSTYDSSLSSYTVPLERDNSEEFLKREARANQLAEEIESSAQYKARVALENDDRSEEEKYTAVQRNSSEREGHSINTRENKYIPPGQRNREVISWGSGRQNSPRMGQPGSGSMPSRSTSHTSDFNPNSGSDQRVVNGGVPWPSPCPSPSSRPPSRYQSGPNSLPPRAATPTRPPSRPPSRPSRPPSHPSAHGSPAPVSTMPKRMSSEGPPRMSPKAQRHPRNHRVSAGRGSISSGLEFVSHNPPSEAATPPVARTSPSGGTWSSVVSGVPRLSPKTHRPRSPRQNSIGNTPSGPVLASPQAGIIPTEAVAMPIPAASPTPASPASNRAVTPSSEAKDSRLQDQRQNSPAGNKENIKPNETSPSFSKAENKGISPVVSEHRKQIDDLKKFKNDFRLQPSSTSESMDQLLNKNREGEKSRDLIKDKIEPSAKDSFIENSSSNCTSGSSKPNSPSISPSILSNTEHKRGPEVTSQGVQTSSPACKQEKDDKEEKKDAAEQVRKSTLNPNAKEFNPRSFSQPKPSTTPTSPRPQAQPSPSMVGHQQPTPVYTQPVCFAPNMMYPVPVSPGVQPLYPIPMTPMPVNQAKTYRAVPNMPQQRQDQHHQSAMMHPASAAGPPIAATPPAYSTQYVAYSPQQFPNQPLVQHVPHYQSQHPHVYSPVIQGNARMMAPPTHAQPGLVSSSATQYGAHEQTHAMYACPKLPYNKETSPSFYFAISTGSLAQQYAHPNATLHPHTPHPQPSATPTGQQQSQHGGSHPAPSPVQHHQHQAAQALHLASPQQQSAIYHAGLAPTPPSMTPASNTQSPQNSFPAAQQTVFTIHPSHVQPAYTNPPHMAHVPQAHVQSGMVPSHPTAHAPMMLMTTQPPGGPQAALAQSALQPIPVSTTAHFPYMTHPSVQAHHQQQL

For `COc1cc(/C=N/NC(=O)Nc2cccc3nsnc23)cc(OC)c1OC`, which Potency is on record?
Its Potency is “inactive”.

For `COc1ccc(OC)c(/C=C2\Oc3cc(OCC(=O)N4CCC(C(=O)O)CC4)ccc3C2=O)c1`, which Potency is on record?
Its Potency is “inactive”.

For `N#Cc1c(Cl)nc(-c2ccncc2)nc1-c1ccccc1`, which Potency is on record?
The Potency was “inactive”.

Which Potency does the source give for `Cc1ccc(-c2ncns2)cc1` here?
The Potency was “inactive”.

With `CCCOc1ccc(CN(CCC#N)C(=S)NC(=O)c2ccccc2)cc1` as the compound, how does the Potency read?
The Potency was 39.8 µM (active).

For `Cc1ccc2[nH]c(SCC(=O)Nc3ccc(C(N)=O)cc3)nc2c1`, which Potency is on record?
Its Potency is “inactive”.

How did the Potency turn out when `CC(C)(C)c1ccc(C2=CC(c3ccccc3)n3ncnc3N2)cc1` (stereo not drawn) was run?
The Potency was “inactive”.

With `Cc1ccc(C2=NN(C(=O)CCl)C(c3cccs3)C2)o1` (stereo not drawn) as the compound, how does the Potency read?
The Potency was 9.47 µM (active).

For `O=C(NC(Cc1ccccc1)C(=O)Oc1ccc2c(C(F)(F)F)cc(=O)oc2c1)OCc1ccccc1` (stereo not drawn), which Potency is on record?
The Potency was “inactive”.

How did the Potency turn out when `COc1ccc(OCC(=O)OCC(=O)NC2CCCCC2C)cc1` (stereo not drawn) was run?
The Potency was “inactive”.

`CC(=O)c1cccc(NC(=O)C(C)OC(=O)c2cccc(S(=O)(=O)N3CCN(C)CC3)c2)c1` (stereo not drawn) was tested. Which Potency did it give?
Its Potency is “inactive”.

How did the Potency turn out when `O=C(c1ccc([N+](=O)[O-])cc1)N1CCC(n2nnc3cc(F)ccc32)CC1` was run?
The Potency was “inactive”.

`CC(Nc1nc(-c2ccc(F)cc2)cs1)c1nc2cc(Cl)c(N3CCCCC3)cc2n1CCCO` (stereo not drawn) was tested. Which Potency did it give?
The Potency was 25.1 µM (active).

For `O=C(CN1C(=O)/C(=C\c2cccc(Br)c2)Oc2ccccc21)NCCCN1CCOCC1`, which Potency is on record?
Its Potency is 39.8 µM (active).

How did the Potency turn out when `CCN(C(=O)COC(=O)CCS(=O)(=O)c1ccccc1)c1c(N)n(Cc2ccccc2)c(=O)[nH]c1=O` was run?
Its Potency is “inactive”.

With `COc1ccc(/C=N/NC(=O)c2cccc(C(F)(F)F)c2)cc1` as the compound, how does the Potency read?
The Potency was “inactive”.

`CCCOc1ccc(N2CC(C(=O)NCCc3ccc(OC)c(OC)c3)CC2=O)cc1` (stereo not drawn) was tested. Which Potency did it give?
Its Potency is “inactive”.

`COC(CNC(=O)c1ccc2c3c(onc13)-c1ccccc1C2=O)OC` was tested. Which Potency did it give?
The Potency was 22.4 µM (active).

How did the Potency turn out when `COc1ccc(N2CCN(CC(=O)NC(=O)NC(C)(C)C)CC2)cc1` was run?
Its Potency is “inactive”.

For `CCN(CC)CCCNC(=O)CSc1c2c(nc3cc(Cl)ccc13)CCCC2`, which Potency is on record?
The Potency was 28.2 µM (active).

With `C=CC[C@@H](CC(=O)N[C@@H](CO)Cc1ccccc1)C(=O)N[C@H](COC(=O)[C@@H](CC=C)CC(=O)OC(C)(C)C)Cc1c[nH]c2ccccc12` as the compound, how does the Potency read?
The Potency was 28.2 µM (active).

How did the Potency turn out when `CSc1ccc(/C=C/C(=O)OCC(=O)N2CCc3ccccc32)cc1` was run?
The Potency was “inactive”.

Which Potency does the source give for `CCN(CC)C(=O)COc1ccc(/C=C(\C#N)S(=O)(=O)c2ccccc2)cc1OC` here?
Its Potency is “inactive”.

Which Potency does the source give for `Cc1cc(NCCCOC(C)C)n2c(nc3ccccc32)c1C#N` here?
The Potency was “inactive”.

With `COCCn1c(SCC(=O)NC2CCCCC2)nnc1-c1ccncc1` as the compound, how does the Potency read?
The Potency was “inactive”.

How did the Potency turn out when `O=C1/C(=C\NCc2ccccn2)c2ccccc2C(=O)N1c1ccccc1Cl` was run?
Its Potency is “inactive”.

With `CC1(C)OC(=O)C(/C=N\Nc2c(Cl)cc(Cl)cc2Cl)=C(O)O1` as the compound, how does the Potency read?
Its Potency is “inactive”.

Which Potency does the source give for `C(=C/c1[nH]ccc2c3ccccc3nc1-2)/c1ccc2c(c1)OCO2` here?
Its Potency is “inactive”.

How did the Potency turn out when `CCc1noc(C)c1C(=O)N1CCN(c2cccc(Cl)c2)CC1` was run?
The Potency was “inactive”.

Which Potency does the source give for `O=C(Cn1ncc(Cl)c(Cl)c1=O)NCC1CCCCC1` here?
Its Potency is 31.6 µM (active).

Which Potency does the source give for `COc1ccc(-c2cc(=O)oc3cc(OC(=O)C4CCCCC4)c(Cl)cc23)cc1` here?
The Potency was “inactive”.

`Cn1c(=O)c2c(nc(NCc3ccccc3)n2Cc2ccc(Cl)c(Cl)c2)n(C)c1=O` was tested. Which Potency did it give?
Its Potency is 35.5 µM (active).

`COc1cccc2sc3ccc(NCc4ccc5c(c4)OCO5)cc3c(=O)c12` was tested. Which Potency did it give?
Its Potency is “inactive”.

For `O=C(COc1ccc2ccc(=O)oc2c1)OCc1ccccc1`, which Potency is on record?
Its Potency is “inactive”.

For `COCCNC(=O)c1cc2c(=O)n3cccc(C)c3nc2n(Cc2ccncc2)c1=N`, which Potency is on record?
The Potency was “inactive”.

`O=C(C=Cc1ccccc1)CC(c1ccccc1)N1CCOCC1` (stereo not drawn) was tested. Which Potency did it give?
The Potency was 28.2 µM (active).

With `CC(=O)N/N=C/c1cc(C(C)C)cc(/C=N/NC(C)=O)c1O` as the compound, how does the Potency read?
Its Potency is “inactive”.

How did the Potency turn out when `CC1CN(Cc2cc(=O)oc3cc(O)ccc23)CC(C)O1` (stereo not drawn) was run?
The Potency was “inactive”.

How did the Potency turn out when `O=C(NCc1ccc(Cl)cc1)C1CCCN(C(=O)c2ccc(Cl)cc2)C1` (stereo not drawn) was run?
The Potency was “inactive”.

Which Potency does the source give for `O=C(NNc1ccccc1)/C(=C\c1cccnc1)NC(=O)c1ccccc1` here?
The Potency was “inactive”.

With `COCc1cc(C)nc2oc(C(=O)c3ccccc3)c(N)c12` as the compound, how does the Potency read?
The Potency was “inactive”.

For `CC(C)(C)c1nc2ccccc2c2nnc(SCC(=O)Nc3nc4ccccc4s3)n12`, which Potency is on record?
The Potency was 35.5 µM (active).

With `O=C(Cc1ccc(Cl)cc1)N1CCc2ccccc2C1` as the compound, how does the Potency read?
The Potency was “inactive”.

`CN(C)c1ccc(N=Nc2ccccc2C(=O)OCC(=O)NC2CCCC2)cc1` was tested. Which Potency did it give?
Its Potency is 28.2 µM (active).

How did the Potency turn out when `COc1cccc2c1C(=O)c1c(O)c3c(c(O)c1C2=O)C[C@@](O)(C(=O)CO)C[C@@H]3O[C@H]1C[C@H](N)[C@@H](O)[C@H](C)O1` was run?
Its Potency is 8.91 µM (active).

For `COc1ccc(S(=O)(=O)N(C)C)cc1NC(=O)CCNC(=O)c1ccco1`, which Potency is on record?
Its Potency is “inactive”.

Which Potency does the source give for `O=C(Nc1ccc2nc(-c3ccco3)c(-c3ccco3)nc2c1)NC1CC1` here?
Its Potency is “inactive”.

Which Potency does the source give for `CC(=O)Nc1cc[n+](CC(=O)c2cccc([N+](=O)[O-])c2)cc1` here?
The Potency was “inactive”.

With `CCC1CCCCN1Cc1nc2c(c(=O)n(C)c(=O)n2C)n1CCCc1ccccc1` (stereo not drawn) as the compound, how does the Potency read?
The Potency was “inactive”.

For `O=C(NCCNc1ccc([N+](=O)[O-])cc1)c1cccc(Br)c1`, which Potency is on record?
The Potency was “inactive”.

How did the Potency turn out when `Cc1cccc(-n2c(SCC(N)=O)nc3c(oc4ccccc43)c2=O)c1` was run?
The Potency was 20 µM (active).

Which Potency does the source give for `O=C(O)c1cc(-c2ccc(-c3ccc(F)cc3)o2)nc2ccccc12` here?
Its Potency is “inactive”.

With `CCN(c1ccccc1)c1nc(=O)c2cccnc2s1` as the compound, how does the Potency read?
The Potency was “inactive”.

For `CC1CCC(NC(=O)COC(=O)CNC(=O)c2ccc3ccccc3c2)CC1` (stereo not drawn), which Potency is on record?
Its Potency is “inactive”.

With `O=C(N=Nc1c(O)[nH]c2ccc(Br)cc12)c1ccccc1-n1cccc1` as the compound, how does the Potency read?
The Potency was 17.8 µM (active).

For `O=C(COC(=O)C1CC(=O)N(Cc2ccccc2)C1)Nc1cccc([N+](=O)[O-])c1` (stereo not drawn), which Potency is on record?
The Potency was “inactive”.

With `CCC(=C(c1ccc(OC)cc1)c1ccc(OC)cc1)c1cn(CC(O)CN(CCO)CCO)c2ccccc12` (stereo not drawn) as the compound, how does the Potency read?
The Potency was 39.8 µM (active).

`Cc1cc(C)c2c(N)c(C(=O)c3ccccc3)sc2n1` was tested. Which Potency did it give?
The Potency was “inactive”.

`COc1ccc(/C=C2/SC(=S)N(CCCC(=O)N3CCN(C)CC3)C2=O)cc1` was tested. Which Potency did it give?
Its Potency is 17.8 µM (active).

Which Potency does the source give for `NC(Cc1ccc(C(F)(F)F)cc1)c1csc(NC(=O)Nc2ccccc2Cc2ccccc2)n1` (stereo not drawn) here?
The Potency was 35.5 µM (active).

How did the Potency turn out when `CCOc1cc(/C=C2/C(=N)N3C(=NC2=O)SN=C3S(=O)(=O)CC)ccc1OC(=O)c1ccco1` was run?
Its Potency is “inactive”.

Which Potency does the source give for `CCC(CO)Oc1cc(NCc2ccccc2C(F)(F)F)c2ncn(C(C)C)c2c1` (stereo not drawn) here?
The Potency was 25.1 µM (active).

How did the Potency turn out when `Cc1cccc(C2=NN(c3ccccc3)[C@@H](C(=O)N3CCOC3=O)[C@@H]2c2ccc(Cl)cc2)c1` was run?
Its Potency is “inactive”.

How did the Potency turn out when `CCCCNc1nc2cccnc2s1` was run?
Its Potency is “inactive”.

For `CC1Cc2ccccc2N1CC(=O)NC(=O)NC1CCCCC1` (stereo not drawn), which Potency is on record?
Its Potency is “inactive”.

With `Cc1cc(=O)oc2cc(NS(=O)(=O)c3ccc(F)cc3)ccc12` as the compound, how does the Potency read?
Its Potency is “inactive”.

Which Potency does the source give for `OC(CNCCc1ccc(C(F)(F)F)cc1)COc1ccc2ccccc2c1` (stereo not drawn) here?
The Potency was 25.1 µM (active).

How did the Potency turn out when `O=c1c2ccccc2[nH]c(=S)n1Cc1ccc2c(c1)OCO2` was run?
The Potency was “inactive”.

Reference: ChEMBL document CHEMBL1201862, “PubChem BioAssay data set” (2004)
